The values below come from PubChem BioAssay (Tox21).

Inconclusive results are not listed. Active and inactive are the calls of the source. Calls come from the whole dose curve; as a rule, active = well fitted cell-killing curve with a large enough effect in the repeat runs; inconclusive = weak or mixed curves, or effect the other way; inactive = flat fitted curve, though single readings scatter.

A short description of experiment [1]: cAMP Responsive Elements (CRE) small molecule antagonists, cell-based qHTS assay: qHTS cell viability counter screen (AID 2060913). Note: nearly all actives have a fitted effect of over 40% in size. As to conditions: CRE-bla HEK293T viability, CellTiter-Glo luminescence, 5 h; series mostly up to 92.4 µM. In outline: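 Cytotoxicity counter screen multiplexed with the CRE-bla antagonist read: HEK293T cells in DMEM with dialyzed FBS and 25 mM HEPES were treated 3 hrs under 0.25 uM final NKH477, then viability measured by CellTiter-Glo luminescence.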

Experiment [2] is described as follows: cAMP Responsive Elements (CRE) small molecule agonists, cell-based qHTS assay: qHTS cell viability counter screen (AID 2060914). Note: nearly all actives have a fitted effect of over 50% in size. The following applies: CRE-bla HEK293T viability, CellTiter-Glo luminescence, 5 h; series mostly up to 92.4 µM. The method, boiled down: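 Cytotoxicity was measured as ATP luminescence (CellTiter-Glo, 30 min at room temperature) in the same wells as the CRE-bla FRET read-out. HEK293T CRE-bla cells had 3 h compound exposure at 37C/5% CO2.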
Potency is the fitted concentration of half-maximal effect.

Consider `CC[C@]12CCCN3CCc4c(n(c5ccccc45)[C@@](O)(C(=O)OC)C1)[C@@H]32`, for which the Potency result in experiment [1] and in experiment [2] was “inactive” in each case.

In the case of `Cc1ccccc1Br`, the Potency result in experiment [1] and in experiment [2] was “inactive” in each case.

For `CCCC(c1cc(C(C)(C)C)c(O)cc1C)c1cc(C(C)(C)C)c(O)cc1C`, the Potency in experiment [1] is 24.6 µM (active); in experiment [2] it was 31 µM (active).

Turning to `Cc1ccccc1S`, the Potency entry in experiment [1] and in experiment [2] was “inactive” in each case.

`CC(C)COC(=O)c1ccc(O)cc1`: the Potency result in experiment [1] and in experiment [2] was “inactive” in each case.

With `CC1CCC(C(C)C)C(O)C1` (stereo unspecified), the Potency entry in experiment [1] and in experiment [2] was “inactive” each time.

In the case of `O=[N+]([O-])c1cc(Cl)c(Cl)c(Cl)c1Cl`, the Potency result in experiment [1] and in experiment [2] was “inactive” each time.

With `S=C(S)NCCNC(=S)S`, the Potency entry in experiment [1] and in experiment [2] was “inactive” throughout.
